Assays:
Assay type in all cases: functional
Plasmodium falciparum [1] = experiment: GSK_TCMDC: Inhibition of Plasmodium falciparum 3D7 in whole red blood cells, using parasite LDH activity as an index of growth. Test compounds present at 2uM
Plasmodium falciparum [2] = experiment: GSK_TCMDC: Inhibition of Plasmodium falciparum Dd2 in whole red blood cells, using parasite LDH activity as an index of growth. Test compounds present at 2uM
HepG2 = experiment: GSK_TCMDC: Percent inhibition of human HepG2 cell line. Test compounds present at 10uM.

SMILES	Inhibition (Plasmodium falciparum [1]) [%]	Inhibition (Plasmodium falciparum [2]) [%]	Inhibition (HepG2) [%]
CCCCCC(C)C(C)c1cc(O)c2c(c1)OC(C)(C)CC2(O)c1ccnn1C (configuration not stated)	98	95	20
COc1ccc2nccc(N3CCC(O)(CCNCc4ccc5c(n4)NC(=O)CS5)CC3)c2n1.Cl	99	21	10
CCCC(CNCc1cccc(OC(F)(F)C(F)F)c1)CNc1cc(=O)c2ccccc2[nH]1 (configuration not stated)	100	94	0
O=C(O)C(F)(F)F.O=S(=O)(NCCN1CCCC1)c1ccc(-c2cccc(CNCCc3cccs3)c2)cc1	95	30	41
COc1ccc2nccc([C@@H](O)CN3CCC(NC(=O)C(c4cc5ccccc5o4)N4CCC(Cc5ccccc5)CC4)CC3)c2c1 (some centres not stated)	100	82	11
Cc1ccc(-c2cc(C(=O)Nc3ccc(S(=O)(=O)N4CCCCC4)cc3)[nH]n2)c(O)c1	97	92	6
O=C(Cc1c[nH]cn1)Nc1cccc(-c2ccc(-c3nc4cc(F)ccc4[nH]3)s2)c1	100	94	4
CCCCCCCc1c(C)nc2ccccc2c1O	98	96	0
CC(O)C1CCCCN1C(=O)c1ccc(-c2cccc(-c3nc4cc(F)ccc4[nH]3)c2)cc1 (configuration not stated)	100	97	30
CN1CCC(NCc2ccc(-c3cnc(NCc4ccccc4)nc3)cc2)CC1.O=C(O)C(F)(F)F	91	64	23
O=C(/C=C/c1ccc(Cl)c(Cl)c1)NCCCCCN1CCCN(C(=O)Nc2ccc(Cl)c(Cl)c2)CC1	100	2	55
COCCNC(=O)c1ccc(OC2CCN(CC(C)=Cc3ccccc3)CC2)c(Cl)c1	94	95	18
O=C(Nc1cccc(C(F)(F)F)c1)c1cccc(S(=O)(=O)NCC2CCCN(CC3CCCCC3)C2)c1.O=C(O)C(F)(F)F (configuration not stated)	99	11	17
CN(CCO)Cc1ccc(-c2ccc(NS(=O)(=O)c3cccc4cccnc34)cc2)cc1.O=C(O)C(F)(F)F	99	84	28
COc1ccc2nccc([C@@H](O)CN3CCC(NCC(=O)Nc4cc(F)cc(F)c4)CC3)c2n1.O=C(O)C(=O)O	89	28	18
COc1ccc(-c2cnc3ccc(NCc4ccc(S(N)(=O)=O)cc4)nn23)cc1	96	99	19
CO/C(=C\C=C\c1cc2cc(Cl)c(Cl)cc2[nH]1)C(=O)NC1CCN(CCCc2ccccc2)CC1	93	75	59
Nc1nc(N)c2c(n1)CCC(c1ccccc1)C2 (configuration not stated)	93	0	55
CN1CCCN(Cc2cccc(-c3cccc(NC(=O)c4ccc(Cl)cc4)c3)c2)CC1.O=C(O)C(F)(F)F	100	44	35
CCc1ccc(C(=O)Nc2cccc(CN3CCCN(Cc4ccc(O)cc4)CC3)c2)cc1.O=C(O)C(F)(F)F	100	74	11

SMILES	Inhibition (Plasmodium falciparum [1]) [%]	Inhibition (Plasmodium falciparum [2]) [%]	Inhibition (HepG2) [%]
Cl.O=C(O[C@H]1CN[C@H](C#Cc2cc3ncnc(Nc4ccc5c(ccn5S(=O)(=O)c5cccs5)c4)c3s2)C1)N1CCOCC1	85	48	0
Cc1ccc(NC(=O)c2ccc(N3CCN(c4ccncc4)CC3)cc2)cc1F.O=C(O)C(F)(F)F	100	79	47
CC(C)(C)OC(=O)NCc1ccc(Nc2nnc(-c3ccc(OCC(=O)NCc4ccc(C(C)(C)C)cc4)c([N+](=O)[O-])c3)o2)cc1	96	82	10
CCc1cn2c3c(cc(C(=O)N[C@@H](Cc4ccccc4)[C@H](O)CNC4CCC4)cc13)N(C)S(=O)(=O)CC2	98	98	0
N#Cc1ccc(CN2CCCN(c3ccc(NC(=O)c4ccc(F)cc4)cc3)CC2)cc1.O=C(O)C(F)(F)F	90	61	12
Cl.NOCCCOc1ccccc1	100	0	20
O=C(O)C(F)(F)F.c1ccc2c(c1)CN(CC1CCOCC1)CC1(CCN(Cc3c[nH]c4cnccc34)CC1)O2	99	7	21
FC(F)(F)c1ccc(CSc2ccc3nnc(-c4ccccn4)n3n2)cc1	95	54	0
CNc1nc(N/N=C/c2cc3c(cc2[N+](=O)[O-])OCO3)nc(Nc2cccc(C(F)(F)F)c2)n1	100	60	0
Nc1nc(N)c2cc(C(F)(F)F)ccc2n1	80	1	8
CN1CCC(N2CCN(c3ccc4c(=O)nc(CCc5cccc(F)c5F)n(CC(=O)N(C)Cc5ccc(-c6ccc(C(F)(F)F)cc6)cc5)c4n3)CC2)CC1.O=C(O)C(O)C(O)C(=O)O	100	99	15
Cl.N=c1n(Cc2ccccc2)c2ccccc2n1CC(O)c1ccc(Cl)c(Cl)c1 (configuration not stated)	95	98	40
CC(=O)c1ccc2c(c1)CCN(CCC1CCC(NC(=O)c3cc4ccccc4[nH]3)CC1)CC2.Cl (configuration not stated)	86	47	64
Cc1cc(NCC2CCN(CC3CCCCC3)C2)nc(Nc2ccc(Br)cc2)n1 (configuration not stated)	100	78	0
CCN(CC)CCN(Cc1ccc(-c2ccc(C(F)(F)F)cc2)cc1)C(=O)Cn1c(CCc2cccc(F)c2F)cc(=O)cc1-c1ccccc1	94	64	33
Br.CC(C)(C)c1ccc(OCCCON2C(=N)N=C(N)NC2(C)C)c(C(C)(C)C)c1	93	97	64
CC1CCCCN1Cc1cccc(-c2c[nH]c3nc(NC4CCCC4)ncc23)c1.O=C(O)C(F)(F)F (configuration not stated)	93	14	0
CC1(C)N=C(NC(=O)c2cc([N+](=O)[O-])cc([N+](=O)[O-])c2)N=C(N)N1OCc1cccc2ccccc12	94	20	66
CS(=O)(=O)c1ccccc1CNC(=O)c1ccc(-c2ccc(-c3nc4cc(C(F)(F)F)ccc4[nH]3)s2)cc1	96	76	90
O=C(NCCc1ccccc1)N(Cc1ccccc1-c1cccc(CNCCc2ccccc2)c1)C1CCN(Cc2ccccc2)CC1.O=C(O)C(F)(F)F	100	88	100

SMILES	Inhibition (Plasmodium falciparum [1]) [%]	Inhibition (Plasmodium falciparum [2]) [%]	Inhibition (HepG2) [%]
COc1ccc(Cl)cc1N1CCN(CCCNC(=O)c2ccc(-c3nc4cc(Cl)c(Cl)cc4[nH]3)c(C)c2)CC1	100	0	4
Cc1ccc(C(=O)N2CCc3cc4nccc(N5CCN6CCC[C@H]6C5)c4cc32)cc1	95	13	5
CCc1cc2c(=O)c(-c3nc(C)cs3)c([C@H](N)Cc3ccc(O)cc3)oc2cc1O.O=C(O)C(F)(F)F	100	19	11
CCCc1cc(N2CCC(N3CCCC3)CC2)nc(Nc2ccc(Cl)cc2)n1	96	9	29
Cc1ccc(S(=O)(=O)O)cc1.N=C(N)NCCCC(=O)NCC(N)=O	100	0	20
COc1cc(C=CC(=O)N2CCN(Cc3cccc(C)c3)CC2)ccc1OCc1c(C)noc1C	86	95	8
COc1ccc2ccccc2c1C=NN=c1cc(C)[nH]c2c(C)cccc12	100	94	0
COc1ccc(N2CCc3c(-c4cccc5cnccc45)cc(C)nc32)c(C)c1	96	0	20
CN1CCN(CCCN(Cc2csc(-c3ccc(CNCc4ccccc4)cc3)n2)C(=O)Nc2ccc3ccccc3c2)CC1.O=C(O)C(F)(F)F	94	63	12
O=c1cc(NCCC(CNCCc2ccccc2)NCc2cc(Br)cc(Br)c2)[nH]c2ccccc12 (configuration not stated)	98	47	3
Cl.N#Cc1ccc(CCNc2nccc(-c3cccc(CN4CCNCC4)c3)n2)cc1	83	0	5
Br.Oc1ccc(CCNCCCCCCNCCCc2ccc(Cl)cc2)cc1O	87	3	13
COc1ccc(-c2cccc(NC(=O)c3ccc(C#N)cc3)c2)cc1CNC(C)C.O=C(O)C(F)(F)F	100	14	25
CN1CCC(C(=O)Nc2cccc(-c3ccc(-c4nc5cc(C(F)(F)F)ccc5[nH]4)s3)c2)CC1	100	95	29
CN(C(=O)Nc1ccc(F)cc1)C1CCN(CCCCCNC(=O)/C=C/c2ccc(Cl)c(Cl)c2)CC1	89	0	38
N#Cc1ccc(N2CCN(Cc3cccc(-c4cccc(-c5nc6cc(F)ccc6[nH]5)c4)c3)CC2)nc1.O=C(O)C(F)(F)F	90	52	26
COc1cc(CNCCC(C)C)ccc1OCc1cccc(COc2ccc(CNCCC(C)C)cc2OC)c1.Cl	99	20	97
COc1ccc(C2CC(=O)C3=C(C2)NC(C)=C(C(=O)OC2CCCC2)C3c2ccc(O)cc2)cc1OC (configuration not stated)	97	92	0
Oc1c(C(Nc2ccccn2)c2ccc(Cl)cc2Cl)ccc2cccnc12 (configuration not stated)	88	60	42

Source: ChEMBL document CHEMBL1157539, “Thousands of chemical starting points for antimalarial lead identification” (Nature, 2010)
